From PubChem BioAssay (Tox21) come the findings set out here.

Values joined by “and” are separate entries in the source; they are usually repeats but may differ in a detail not shown here. Equal entries are not always repeated. Results filed as inconclusive are left out. More than one record can exist for a structure, and the calls need not agree. Active and inactive are the calls of the source. Unless noted, calls follow the shape of the full dose curve.

Assay [1] in a line: Nuclear factor erythroid 2-related factor 2/antioxidant responsive element (Nrf2/ARE) small molecule agonists: luciferase reporter gene qHTS assay in human keratinocytes (AID 1919969). Also: nearly all actives have a fitted effect of over 35% in size. Also: potency is read from the fitted curve at half-maximal effect. For orientation: A reporter such as luciferase makes a cellular process visible.
The target in assay [2] is KiSS-1 receptor (Homo sapiens) (UniProt Q969F8). Description: Human kisspeptin (KISS1R) small molecule agonists, calcium flux assay in KISS1R-HEK293 cells (AID 1920064; active = well fitted activation curve with a large enough effect in the repeat runs). An outline of the steps: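 Stable human KISS1R HEK293 line; 18 h plating, 37 C/5% CO2; calcium dye 1 h 37 C; compound pin transfer; kinetic fluorescence Ex/Em 480/540, 3 min.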
KiSS-1 receptor (Homo sapiens), sequence (Q969F8 whole entry, looked up): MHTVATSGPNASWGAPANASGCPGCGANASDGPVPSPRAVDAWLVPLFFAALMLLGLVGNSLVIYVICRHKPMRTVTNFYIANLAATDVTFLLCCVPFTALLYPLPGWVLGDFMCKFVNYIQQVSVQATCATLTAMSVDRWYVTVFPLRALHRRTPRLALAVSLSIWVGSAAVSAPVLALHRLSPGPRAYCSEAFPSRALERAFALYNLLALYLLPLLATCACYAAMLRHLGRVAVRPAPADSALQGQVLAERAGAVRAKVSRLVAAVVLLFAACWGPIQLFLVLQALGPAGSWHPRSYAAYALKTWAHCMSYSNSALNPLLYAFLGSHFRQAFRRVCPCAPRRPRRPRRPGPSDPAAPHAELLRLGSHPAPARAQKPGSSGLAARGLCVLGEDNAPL
On the technique in general: Calcium assays in cells follow changes in intracellular calcium, usually with a dye or a luminescent sensor.

The nature of assay [3]: G protein-coupled receptor (GPCR) small molecule agonists, calcium flux assay: HEK293 wild type cell line counter screen (AID 1920065). Also: potency is read from the fitted curve at half-maximal effect. An outline of the steps: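 Kinetic fluorescence at Ex/Em 480/540, recorded every second over 3 min, served as the read-out after compound addition. Each compound was tested at 15 concentrations in triplicate on cells pre-loaded with calcium dye for 1 h.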

Assay [4] is described as follows: p53 small molecule agonists, cell-based qHTS assay with human liver microsomes (AID 1963577). An outline of the steps:
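Cells carrying a p53-responsive bla reporter were rested 5 h (37 C, 5% CO2) before compound transfer. Human liver microsomes plus NADPH, 0.5 mg/mL final apiece, supplied metabolism during the 16 h 37 C exposure.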
A general note: Quantitative high-throughput screening tests each substance at several concentrations.

Assay [5] can be described thus: p53 small molecule agonists, cell-based qHTS assay with rat liver microsomes (AID 1963578). An outline of the steps:
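Fluorescence from a beta-lactamase reporter under a p53 response element was measured after cells had been incubated 16 h at 37 C with test compound and rat liver microsomes plus NADPH (0.5 mg/mL final each).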

A short description of assay [6]: p53 small molecule agonists, cell-based qHTS assay with human liver microsomes: qHTS cell viability counter screen (AID 1963579). Also: nearly all actives have a fitted effect of over 45% in size. Also: potency is read from the fitted curve at half-maximal effect. An outline of the steps:
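Seed p53RE-bla cells at 4,000 per well; incubate 5 h at 37 C; add compound, human liver microsomes and NADPH; incubate 16 h at 37 C; add CellTiter-Glo; after 30 min at room temperature, read luminescence.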

The nature of assay [7]: p53 small molecule agonists, cell-based qHTS assay with rat liver microsomes: qHTS cell viability counter screen (AID 1963580). Also: nearly all actives have a fitted effect of over 45% in size. An outline of the steps: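 Viability is assessed in parallel with the p53 reporter read: HCT-116 p53RE-bla cells receive compounds plus rat microsomes and NADPH (0.5 mg/mL final apiece), incubate 16 h at 37 C, and then CellTiter-Glo luminescence is recorded.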

The nature of assay [8]: p53 small molecule agonists, cell-based qHTS assay: qHTS cell viability counter screen (AID 1963581). Also: nearly all actives have a fitted effect of over 45% in size. An outline of the steps: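 HCT-116 p53RE-bla cells, 4,000/well, plated 5 h before compound pin transfer; 16 h at 37 C; bla substrate 2 h RT; then CellTiter-Glo, 30 min RT, luminescence.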
Assay [9] is described as follows: p53 small molecule agonists, cell-based qHTS assay (AID 1963582; active = well fitted activation curve with a large enough effect in the signal ratio in the repeat runs, not every such curve was filed as active; the % refers to the signal ratio). An outline of the steps: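 Reporter line: p53RE-bla. Pre-incubation 5 h, 37 C, 5% CO2; compound (DMSO, pin tool) 16 h, 37 C; B/G FRET substrate 2 h RT; fluorescence intensity read.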
Assay [10] deals with 5-hydroxytryptamine receptor 2A (Homo sapiens) (UniProt P28223). Description: 5-hydroxytryptamine receptor 2A (HTR2A) small molecule antagonists, cell-based qHTS assay (AID 1963586). Also: nearly all actives have a fitted effect of over 45% in size. Also: potency is read from the fitted curve at half-maximal effect. An outline of the steps:
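Antagonist-mode intracellular calcium assay: DOI (4 nM) added after 5 min compound pre-incubation at room temperature to dye-loaded HTR2A-CHO cells. Fluorescence followed for 3 min, sampled every second.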

For assay [11] the target is unchanged. Kind of assay: 5-hydroxytryptamine receptor 2A (HTR2A) small molecule agonists, cell-based qHTS assay (AID 1963587). Also: nearly all actives have a fitted effect of over 30% in size. Also: potency is read from the fitted curve at half-maximal effect. An outline of the steps:
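CHO cells stably expressing human HTR2A, plated 18 h, loaded with calcium dye 1 h at 37 C. Agonist mode: compounds added and intracellular calcium fluorescence recorded kinetically for 2 min at 1 sec intervals.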

Assay [12] has as its target Muscarinic acetylcholine receptor M1 (Homo sapiens) (UniProt P11229). Kind of assay: Cholinergic receptor muscarinic 1 (CHRM1) small molecule antagonists, cell-based qHTS assay (AID 1963588). Also: nearly all actives have a fitted effect of over 40% in size. Also: potency is read from the fitted curve at half-maximal effect. An outline of the steps:
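CHRM1-CHO calcium-flux assay, antagonist mode. Cells were seeded 18 h, dye-loaded 1 h at 37 C and given compound for 5 min at RT, then acetylcholine was added at 50nM. FDSS fluorescence was read 3 min; 15 concentrations, three runs.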

The target is the same in assay [13]. Description: Cholinergic receptor muscarinic 1 (CHRM1) small molecule agonists, cell-based qHTS assay (AID 1963589). Also: nearly all actives have a fitted effect of over 35% in size. Also: potency is read from the fitted curve at half-maximal effect. An outline of the steps: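 Human M1 in stable CHO line; 18 h plating, 1 h dye load 37 C; cpd added (agonist mode); Ca2+ fluorescence kinetic read, 1 s intervals; 15 conc, 3 runs.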
For assay [14], the target named is Beta-2 adrenergic receptor (Homo sapiens) (UniProt P07550). Kind of assay: Adrenergic beta2 receptor (ADRB2) small molecule antagonists, cell-based qHTS assay (AID 1963592). Also: nearly all actives have a fitted effect of over 50% in size. Also: potency is read from the fitted curve at half-maximal effect. An outline of the steps: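 Cells (CHO, stable ADRB2 overexpression) incubated 18-20hr at 37C; compounds added from DMSO; agonist mix (1nM isoproterenol, 100uM IBMX, 25uM Ro-20-1724) added; 0.5hr RT; d2-cAMP and anti-cAMP-cryptate added; 1hr RT; 665/615 nm read.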
Beta-2 adrenergic receptor (Homo sapiens), sequence (P07550 whole entry, looked up): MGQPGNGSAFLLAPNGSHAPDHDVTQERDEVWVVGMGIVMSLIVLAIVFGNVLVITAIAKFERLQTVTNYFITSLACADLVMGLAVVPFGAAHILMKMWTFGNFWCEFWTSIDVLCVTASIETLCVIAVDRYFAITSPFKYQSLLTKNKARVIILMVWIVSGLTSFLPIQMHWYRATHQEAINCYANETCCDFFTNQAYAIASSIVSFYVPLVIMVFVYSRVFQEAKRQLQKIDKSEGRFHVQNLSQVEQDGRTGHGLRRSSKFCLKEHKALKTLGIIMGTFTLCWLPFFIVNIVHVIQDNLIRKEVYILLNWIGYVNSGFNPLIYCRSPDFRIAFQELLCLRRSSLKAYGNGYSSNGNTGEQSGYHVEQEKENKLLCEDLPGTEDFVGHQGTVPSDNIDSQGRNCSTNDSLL

Assay [15] has the same target. Kind of assay: Adrenergic beta2 receptor (ADRB2) small molecule agonists, cell-based qHTS assay (AID 1963593). Also: potency is read from the fitted curve at half-maximal effect.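 As to activation: CHO cells stably overexpressing human ADRB2.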 An outline of the steps: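 CHO cells stably over-expressing ADRB2 were plated overnight at 37C, then dosed with compounds plus a stimulation mix containing 100uM IBMX and 25uM Ro-20-1724 for 0.5hr at room temperature. cAMP was measured by HTRF competition, 1hr.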

For assay [16], the target named is D(2) dopamine receptor (Homo sapiens) (UniProt P14416). Kind of assay: Dopamine D2 receptor (DRD2) small molecule agonists, cell-based qHTS assay (AID 1963594). Also: nearly all actives have a fitted effect of over 35% in size. An outline of the steps: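 HEK293 cells stably expressing human DRD2, pre-treated with PDE inhibitor Ro20-1724 (0.1 mM final) and compound 10 min at room temperature, then stimulated with NKH477 (200nM […]) for 30 min. cAMP read by HTRF (665/620 nm).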
D(2) dopamine receptor (Homo sapiens), sequence (P14416 whole entry, looked up): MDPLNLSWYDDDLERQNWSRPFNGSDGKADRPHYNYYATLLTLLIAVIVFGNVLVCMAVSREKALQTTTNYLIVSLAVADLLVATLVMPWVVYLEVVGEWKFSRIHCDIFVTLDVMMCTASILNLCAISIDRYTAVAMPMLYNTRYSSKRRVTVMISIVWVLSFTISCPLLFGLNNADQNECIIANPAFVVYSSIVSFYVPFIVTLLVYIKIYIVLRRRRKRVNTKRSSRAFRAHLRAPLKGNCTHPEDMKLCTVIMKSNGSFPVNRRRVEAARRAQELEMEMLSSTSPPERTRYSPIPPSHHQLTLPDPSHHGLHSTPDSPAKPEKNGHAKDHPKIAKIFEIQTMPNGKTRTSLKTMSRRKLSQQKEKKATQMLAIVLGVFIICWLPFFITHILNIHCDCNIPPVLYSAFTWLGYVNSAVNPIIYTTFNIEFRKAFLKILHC

Assay [17] has the same target. Kind of assay: Dopamine D2 receptor (DRD2) small molecule antagonists, cell-based qHTS assay (AID 1963595; active = well fitted inhibition curve with a large enough effect in the signal ratio in the repeat runs, with a control signal flat; the % refers to the signal ratio; also: potency is read from the fitted curve at half-maximal effect). An outline of the steps:
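HEK293 cells stably expressing DRD2 were preincubated with 0.1 mM Ro20-1724, then with compound for 10 min at room temperature. Cells were stimulated with 200 nM NKH477 plus 12 nM quinpirole for 30 min, and cAMP was read by HTRF.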

The nature of assay [18]: cAMP Responsive Elements (CRE) small molecule agonists, cell-based qHTS assay (AID 1963590). An outline of the steps:
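HEK 293T CRE-bla, 2,000 cells/well, 18 h preincubation 37 C/5% CO2; cpds (DMSO) pinned, 3 h; LiveBLAzer B/G FRET substrate, 2 h RT.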

Assay [19] is described as follows: cAMP Responsive Elements (CRE) small molecule antagonists, cell-based qHTS assay (AID 1963591; active = well fitted inhibition curve with a large enough effect in the signal ratio in the repeat runs, not every such curve was filed as active; the % refers to the signal ratio; also: potency is read from the fitted curve at half-maximal effect). An outline of the steps:
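Beta-lactamase reporter read by FRET substrate (LiveBLAzer B/G) after 2 h at room temperature. CRE-bla HEK293T cells had received compound plus 0.25 uM (final) NKH477 for 3 h at 37 °C.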

In assay [20] the target is Gonadotropin-releasing hormone receptor (Homo sapiens) (UniProt P30968). Description: Human gonadotropin-releasing hormone receptor (GnRHR) small molecule agonists, calcium flux assay in GnRHR-HEK293 cells (AID 1920063). Also: nearly all actives have a fitted effect of over 35% in size. Also: potency is read from the fitted curve at half-maximal effect. An outline of the steps: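 GnRHR-HEK293, 1500 cells/well, 18 h 37 C/5% CO2; Ca dye 1 h 37 C; cpd pinned (DMSO), agonist mode; kinetic FL 480/540, 3 min, 1 s reads; 15 conc, n=3.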
Gonadotropin-releasing hormone receptor (Homo sapiens), sequence (P30968 whole entry, looked up): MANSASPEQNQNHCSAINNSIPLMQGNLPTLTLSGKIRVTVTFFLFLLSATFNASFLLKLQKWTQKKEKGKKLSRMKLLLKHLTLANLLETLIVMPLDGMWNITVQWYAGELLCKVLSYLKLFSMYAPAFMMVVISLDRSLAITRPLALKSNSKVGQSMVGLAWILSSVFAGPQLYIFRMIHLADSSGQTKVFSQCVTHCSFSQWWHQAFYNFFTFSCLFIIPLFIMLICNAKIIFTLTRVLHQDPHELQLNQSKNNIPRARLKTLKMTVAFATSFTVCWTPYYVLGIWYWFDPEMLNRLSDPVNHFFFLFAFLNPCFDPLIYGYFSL

Muscarinic acetylcholine receptor M1 (Homo sapiens), sequence (P11229 whole entry, looked up): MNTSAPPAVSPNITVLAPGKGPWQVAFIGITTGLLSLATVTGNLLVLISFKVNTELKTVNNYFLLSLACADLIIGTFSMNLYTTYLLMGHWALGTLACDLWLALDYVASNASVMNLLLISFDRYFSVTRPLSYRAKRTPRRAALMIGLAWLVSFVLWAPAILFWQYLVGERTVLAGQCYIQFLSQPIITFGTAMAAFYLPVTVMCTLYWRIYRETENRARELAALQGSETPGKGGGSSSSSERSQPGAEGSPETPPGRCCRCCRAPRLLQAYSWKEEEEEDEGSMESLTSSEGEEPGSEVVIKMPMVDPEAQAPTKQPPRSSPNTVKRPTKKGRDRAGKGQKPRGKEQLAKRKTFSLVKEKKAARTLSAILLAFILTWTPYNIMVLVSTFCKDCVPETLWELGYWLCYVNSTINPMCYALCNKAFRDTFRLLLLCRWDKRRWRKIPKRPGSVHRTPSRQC
5-hydroxytryptamine receptor 2A (Homo sapiens), sequence (P28223 whole entry, looked up): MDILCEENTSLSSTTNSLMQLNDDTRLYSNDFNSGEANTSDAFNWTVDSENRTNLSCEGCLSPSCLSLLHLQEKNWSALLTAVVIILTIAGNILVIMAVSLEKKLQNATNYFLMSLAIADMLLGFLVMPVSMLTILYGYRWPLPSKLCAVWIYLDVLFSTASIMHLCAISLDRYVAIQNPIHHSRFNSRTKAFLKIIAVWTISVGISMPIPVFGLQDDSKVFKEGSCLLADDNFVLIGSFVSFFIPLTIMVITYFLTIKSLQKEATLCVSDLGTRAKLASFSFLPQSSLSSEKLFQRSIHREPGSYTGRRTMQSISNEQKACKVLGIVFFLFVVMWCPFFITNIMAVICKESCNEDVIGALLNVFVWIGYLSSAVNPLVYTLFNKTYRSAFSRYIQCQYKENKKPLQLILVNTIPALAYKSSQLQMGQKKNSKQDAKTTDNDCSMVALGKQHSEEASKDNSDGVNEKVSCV

As to `CC(C)(c1ccccc1)c1ccc(O)cc1`, the Potency result in assay [1], in assay [2], in assay [3], in assay [4], in assay [5] and in [7] was “inactive” each time. The Potency entry in assay [8], in assay [9], in assay [12], in assay [13], in assay [14] and in [15] was “inactive” in each case. In addition, the Potency entry in assay [16] was “inactive”. The Potency in assay [6] was 45.4 µM (active) and inactive; in [10], 33.2 µM (active) and inactive; in assay [11], 54.5 µM (active) and inactive; in [17] it was 61.1 µM (active).

On to `C[C@@H]1C[C@@H]([C@H](O)CC2CC(=O)NC(=O)C2)C(=O)[C@@H](C)C1`, for which the Potency entry in assay [1], in assay [2], in assay [3], in assay [5], in [6] and in assay [7] was “inactive” throughout. Further, the Potency entry in [8], in assay [9], in [18], in assay [14], in [16] and in [17] was “inactive” throughout. Besides, in assay [19], the Potency was 8.58 µM (active) and 8.3 µM (active) and 2.66 µM (active).

With `O=C1NCN(c2ccccc2)C12CCN(CCCOc1ccc(F)cc1)CC2`, the Potency result in [1], in assay [4], in assay [5], in assay [7] and in assay [18] was “inactive” each time. The Potency in assay [20] was 9.52 µM (active); in assay [3], 10.7 µM (active); in assay [13] it was 4.77 µM (active); in assay [14] it was 5.96 µM (active); in assay [17], 0.106 µM (active).

As for `CC(C)NCC(O)c1ccccc1Cl` (stereo not drawn), the Potency result in assay [1], in assay [20], in assay [3], in [5], in assay [7] and in assay [8] was “inactive” throughout. Moreover, the Potency entry in assay [9], in [19], in assay [14], in [16] and in assay [17] was “inactive” in each case. Moreover, the Potency in assay [15] was 0.668 µM (active).

Turning to `Nc1ccccc1C(=O)OC/C=C/c1ccccc1`, the Potency result in [1], in [2], in assay [3], in assay [5], in assay [7] and in assay [9] was “inactive” in each case. Also, the Potency result in assay [10], in [11], in assay [12], in assay [13], in assay [14] and in assay [16] was “inactive” throughout. Also, the Potency entry in assay [17] was “inactive”.

With `Fc1ccc(Oc2ccnc3cc(Cl)cc(Cl)c23)cc1`, the Potency in assay [1] is 24.3 µM (active). The Potency entry in assay [20], in [3], in assay [5], in [6], in assay [7] and in assay [8] was “inactive” throughout. Besides, the Potency result in assay [10], in assay [11], in assay [12], in [13], in assay [19] and in assay [15] was “inactive” each time. Further, in assay [17], the Potency result was “inactive”.

Regarding `OC(c1ccc(Cl)cc1)(c1ccc(Cl)cc1)c1cccnc1`, the Potency result in [1], in assay [2], in [3], in [4], in [6] and in assay [9] was “inactive” each time. The Potency result in [11], in assay [13], in assay [18], in assay [19], in assay [14] and in [16] was “inactive” each time. Also, the Potency entry in [17] was “inactive”. The Potency in assay [12] was 16.8 µM (active).

Take `O=S1(=O)OCC2C(CO1)C1(Cl)C(Cl)=C(Cl)C2(Cl)C1(Cl)Cl` (stereo not drawn): the Potency in assay [1] was 24.3 µM (active). In addition, the Potency result in assay [2], in assay [3], in assay [4], in assay [5], in assay [6] and in assay [7] was “inactive” in each case. In addition, the Potency entry in assay [8], in assay [10], in assay [11], in [12], in [13] and in assay [16] was “inactive” each time. Further, the Potency entry in [17] is “inactive”.

Take `CCc1nn(C)c(C(=O)NCc2ccc(C(C)(C)C)cc2)c1Cl`: the Potency result in assay [1], in assay [20], in assay [3], in [4], in assay [5] and in assay [10] was “inactive” in each case. In addition, the Potency result in assay [11], in assay [12], in [13], in assay [14] and in assay [15] was “inactive” throughout.
